Measured values published in ChEMBL document CHEMBL1157539, “Thousands of chemical starting points for antimalarial lead identification” (Nature, 2010).

Legend:
Format in all cases: functional
Plasmodium falciparum [1] = assay: GSK_TCMDC: Inhibition of Plasmodium falciparum 3D7 in whole red blood cells, using parasite LDH activity as an index of growth. Test compounds present at 2uM
Plasmodium falciparum [2] = assay: GSK_TCMDC: Inhibition of Plasmodium falciparum Dd2 in whole red blood cells, using parasite LDH activity as an index of growth. Test compounds present at 2uM
HepG2 = assay: GSK_TCMDC: Percent inhibition of human HepG2 cell line. Test compounds present at 10uM.

Row | Structure (SMILES) | Inhibition (Plasmodium falciparum [1]) [%] | Inhibition (Plasmodium falciparum [2]) [%] | Inhibition (HepG2) [%]
1 | CS(=O)(=O)Nc1cccc(-c2cnc3[nH]cc(-c4cccc(CN)c4)c3c2)c1 | 96 | 82 | 25
2 | Cc1[nH]c(C)c(-c2ccc(OCCCCSc3ccncc3)cc2)c(=O)c1Br | 97 | 97 | 0
3 | COc1cc2nc(N3CCC(CNC(=O)c4ccc(NC(=O)c5ccc(Cl)cc5)cc4)CC3)nc(N)c2cc1OC | 100 | 100 | 98
4 | Cl.O=C(NCCCCN1CCC(c2ccc3c(c2OC(=O)c2ccc(NC(=O)c4ccc(Cl)cc4)cc2)CCCC3)CC1)c1ccc(NC(=O)c2ccc(Cl)cc2)cc1 | 100 | 99 | 62
5 | CCOC(=O)c1c(C)n(-c2ccccc2)c2ccc(O)cc12 | 100 | 87 | 0
6 | COc1ccc(Nc2nccc(NCC(O)c3cccc(C(F)(F)F)c3)n2)cc1 (stereo not given) | 98 | 33 | 22
7 | Cl.Nc1c2c(nc3ccc(NC(=O)CCCc4ccccc4)cc13)CCCC2 | 100 | 42 | 73
8 | O=C(NCc1ccc(Cl)cc1)c1ccc(C(=O)NCC2CCCN2CC2CCCCC2)cc1.O=C(O)C(F)(F)F (stereo not given) | 97 | 10 | 21
9 | COc1ccc2nccc([C@@H](O)CN3CCC(NC(=O)c4ccc(-c5ccccc5)s4)CC3)c2c1 | 100 | 81 | 10
10 | OC(CNc1ccnc(Nc2cccc(OCCCN3CCOCC3)c2)n1)c1ccccc1 (stereo not given) | 97 | 25 | 48
